From PubChem BioAssay
Compounds with a hit are over-represented: about 3.8% of the library has one in this group of screens.
esBAF inh – blocks esBAF chromatin remodeling in mouse ES cells; Bmi1-luciferase knock-in reporter, 24 h; 100% = twice the neutral-well signal; actives 2% (n = 350,000); reporter increase, % at 12.5 µM; in the data active = activation above about 40%; inconclusive = no clear call, values can overlap the other calls;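 also: 0% = median of the plate's neutral control wells and 100% = double that signal; a rise in the Bmi1 reporter signal indicates esBAF inhibition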
HSF1 inh – HSF1 inhibition | activity change, negative = inhibition, % at 7.5 µM (by protocol) | NIH3T3-HGL HSE-luciferase, MG132-induced, luminescence 8 h; active compounds read low | AID 2098 | actives 0.77% (n = 300,000);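 active = more than half of replicate wells show activity change below -50%, luminescence cut by over half; inconclusive = some wells, but at most half, below -50%; inactive = no replicate well below -50%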;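 also: luciferase reports HSF-1 transcriptional activity via heat shock element; 0% = median of DMSO wells and -100% = zero luminescence signal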
MITF TRPM1 HTS – increases MITF-driven TRPM1 promoter luciferase signal. AID 588334. SK-MEL-5 TRPM1-promoter luciferase, 24 h; % of positive control, neutral wells = 0. activation, % at 12.5 µM. actives 0.75% (n = 300,000);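 active = mean activation of at least 80% with every replicate also reaching 80%; inconclusive = mean reaches 80% but some replicate falls short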;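 also: 0% = neutral control wells and 100% = parthenolide positive control wells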
HSF-1 act – increases HSF-1 driven luciferase reporter signal. NIH3T3-HGL HSF-1 luciferase reporter, MG132, 8 h; 100% = twice DMSO control signal. activation, % at 9 µM. actives 1.7% (n = 300,000). AID 504408;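 active = mean replicate activation of at least 50% with a set share of replicates each reaching 50%; inconclusive = only one of those two conditions met; inactive = mean below 50% and too few replicates reaching it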;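 also: 0% = median of the neutral control wells and 100% = twice that signal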
Wnt act – activators of Wnt/beta-catenin signaling | AID 743398 | activation, % at 9.35 µM | actives 1.2% (n = 300,000) | Wnt/beta-catenin reporter cell assay, activator, plate reader; in the data active = activation above about 30%, passing the limit was not always enough; inconclusive = no clear call, values can overlap the other calls;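 also: 0% = neutral control wells and 100% = positive control wells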
Ring1 derepress – de-represses Ring1 in mouse ESCs, confirming esBAF inhibition | shares compounds with esBAF inh | mouse ESC E14, Ring1 mRNA RT-qPCR fold change | fold change at 33 µM | 550 tested, under 10 active;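 active = Ring1 gene expression raised more than 2-fold over untreated cells in both replicates at either tested dose; inconclusive = only one replicate above 2-fold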;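 also: Ring1 transcript normalised to actin housekeeping signal by TaqMan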
esBAF Fgf4 qPCR – represses Fgf4 in mouse ESCs, confirming esBAF inhibition. shares compounds with esBAF inh. mouse ESC E14, Fgf4 mRNA qPCR fold change; active compounds read low. Fgf4 expression fold change at 33 µM. actives 4% (n = 550). AID 743177;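 active = Fgf4 expression under 0.8 fold of control in both repeat measurements at one or both tested doses; inconclusive = under 0.8 fold in just a single repeat measurement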;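 also: Fgf4 transcript normalised to actin in duplex TaqMan qPCR; cells exposed to compound for 24 h before lysis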
Bmi1 derepress – confirmation of esBAF inhibitors: Bmi1 de-repression in mouse ESCs; shares compounds with esBAF inh; 550 tested, under 10 active; AID 743180; fold change at 33 µM; mouse ESE14 ES cells, Bmi1 mRNA qPCR fold; active compounds read high;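 active = Bmi1 expression fold change above 6 at either tested concentration, seen in replicate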;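 also: higher fold means more Bmi1 de-repression and stronger esBAF inhibition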
A549 tox SP – A549 cell cytotoxicity; cell viability change % (negative = cytotoxic), % at 25 µM, hits read low; plate reader; shares compounds with esBAF inh; 550 tested, under 10 active; AID 743188; call rule not given here
HepG2 cytotox SP – HepG2 cell cytotoxicity at single point | shares compounds with esBAF inh | plate reader; active compounds read low | activity change, negative = inhibition, % at 25 µM | actives 4% (n = 550); in the data active = activity change below about -50%
HEK293 tox SP – cytotoxicity in HEK293 cells. plate reader. actives 3% (n = 550). activity change, negative = inhibition, % at 25 µM, hits read low. shares compounds with esBAF inh; in the data active = activity change below about -38%, passing the limit was not always enough
* marks the source's active call; other numbers are inactive results; u = inconclusive; x = no result given.

SMILES	esBAF inh	HSF1 inh	MITF TRPM1 HTS	HSF-1 act	Wnt act	Ring1 derepress	esBAF Fgf4 qPCR	Bmi1 derepress	A549 tox SP	HepG2 cytotox SP	HEK293 tox SP
O=C1N=C(N2CCCCC2)S/C1=C\c1ccccc1F	57*	20	x	35	9	1.4	u	1.7	4	-8	-4
O=C(N[C@H]1CC[C@@H](CCNC(=O)C2CC2)O[C@H]1CO)c1ccncc1	0	x	x	x	x	x	x	x	x	x	x
CSc1nc2sc3c(c2c(=O)n1C)CCC3	6	-7	-11	4	0	x	x	x	x	x	x
Cc1cc2nc(N3CCN(C(=O)c4cccs4)CC3)sc2cc1C	62*	21	118*	26	19	1.1	u	1.4	-8	24	-11
C[C@@H]1CCCCO[C@H](CN(C)C(=O)CCCN(C)C)[C@@H](C)CN([C@H](C)CO)C(=O)c2cc(NC(=O)Nc3ccc(C(F)(F)F)cc3)ccc2O1	-4	x	x	x	x	x	x	x	x	x	x
O=C(C[C@@H]1CC[C@H](NC(=O)Cc2ccccn2)[C@@H](CO)O1)NCCc1ccncc1	-5	x	x	x	x	x	x	x	x	x	x
Cc1ccc(C(=O)N2CCc3ccccc32)cc1C	52*	x	x	x	22	1.3	1	1.5	9	19	-6
OC(c1ccccc1)c1nc(/C=C/c2ccccc2)cs1 (configuration not stated)	59*	x	x	x	2	1.6	u	1.6	6	-5	-6
COc1cccc(NC(=O)N2CCN(c3cccc(C)c3C)CC2)c1	72*	10	x	10	0	1.1	1	1.2	-3	13	-5
O=C(c1ccncc1)N1N=C(c2ccc(Cl)cc2)CC1c1ccccc1O (configuration not stated)	80*	2	65	7	18	1.4	0.83	1.6	12	24	5
CCC(=O)c1ccc(N2CCC(C)CC2)c(F)c1	71*	20	71	34	8	1.4	0.9	1.7	1	-17	2
COc1ccccc1CCC(=O)Nc1nc2ccccc2[nH]1	61*	5	80	28	31*	1.1	0.38*	6.9*	-2	-11	16
Cc1cc(Cl)ccc1OCc1nnc(-c2ccccc2C)o1	99*	x	116*	x	41*	0.89	0.93	1.4	-10	-24	4
C[C@H](O)C#Cc1cnc2c(c1)C(=O)N([C@@H](C)CO)C[C@H](C)[C@@H](CN(C)Cc1cccc(F)c1)O2	2	x	x	x	x	x	x	x	x	x	x
COc1ccccc1NC(=O)N1C[C@H]2[C@@H](c3ccccc31)[C@H](CO)N2Cc1ccccc1F	1	x	x	x	x	x	x	x	x	x	x
COc1cc(C(=O)OCCN2CCOCC2)ccc1O	9	-6	4	-1	x	x	x	x	x	x	x
COc1cc2ccccc2cc1C(=O)Nc1ccc(Br)cn1	86*	7	62	33	8	0.99	0.91	1.4	2	3	0
Cc1ccnc(Nc2nc3ccccc3o2)n1	-60	-16	-17	-28	4	x	x	x	x	x	x
COc1ccc(/C=C/C(=O)c2ccccc2)cc1COc1ccc(F)cc1	x	4	13	3	1	x	x	x	x	x	x
COc1cccc(NC(=O)C(=O)NCCC2CCCCN2S(=O)(=O)c2ccccc2)c1 (configuration not stated)	79*	20	110*	32	-3	0.99	0.94	1.8	-9	-33	-15
CN(C)c1ccc(C(=O)c2ccccc2)cc1	58*	24	73	28	24	1.1	u	1.5	-7	4	1
C[C@@H]1CCCCO[C@@H](CN(C)C)[C@H](C)CN([C@H](C)CO)C(=O)c2cc(NC(=O)Nc3ccccc3)ccc2O1	4	x	x	x	x	x	x	x	x	x	x
CN(Cc1nccn1C)C(=O)c1ccc2nc(Cc3ccccc3F)oc2c1	65*	22	63	27	15	0.78	0.85	1.5	-16	-47	-26
O=C(NCCO)c1cccc(-c2cnc3c(Nc4cccc(OC(F)(F)C(F)F)c4)nccn23)c1	71*	x	x	x	0	1.2	u	2.4	10	-20	-2
CCC(CC)COC(=O)C1=C(C)NC(=O)NC1c1ccc(OC)cc1 (configuration not stated)	5	5	2	16	-3	x	x	x	x	x	x
SMILES	esBAF inh	HSF1 inh	MITF TRPM1 HTS	HSF-1 act	Wnt act	Ring1 derepress	esBAF Fgf4 qPCR	Bmi1 derepress	A549 tox SP	HepG2 cytotox SP	HEK293 tox SP
CCCNC(=O)C[C@@H]1CC[C@@H]2[C@@H](COc3ccc(NC(=O)c4cscn4)cc3C(=O)N2C)O1	-3	x	x	x	x	x	x	x	x	x	x
COC(=O)C[C@H]1CC[C@@H]2[C@H](COc3ccc(NC(=O)c4ccc(F)cc4)cc3C(=O)N2C)O1	-2	x	x	x	x	x	x	x	x	x	x
CO[C@H]1CN(C)C(=O)c2cc(NC(=O)C3CC3)ccc2OC[C@H](C)N(C(=O)Cc2ccccn2)C[C@@H]1C	-1	x	x	x	x	x	x	x	x	x	x
CC(=O)Nc1ccc(S(=O)(=O)N(C)CC(=O)N/N=C/c2cccc(O)c2)cc1	-5	5	1	9	-12	x	x	x	x	x	x
O=C(Cc1sc(-c2ccccc2)nc1-c1ccccc1)Nc1ccccc1	-6	0	9	-17	x	x	x	x	x	x	x
O=C(Nc1ccc(F)cc1)N1C[C@@H]2[C@H](c3ccccc31)[C@@H](CO)N2C(=O)Cc1cccnc1	2	x	x	x	x	x	x	x	x	x	x
CC1CCCN(C(=O)CNC(=O)c2sc3ccccc3c2Cl)C1 (configuration not stated)	82*	x	126*	x	24	0.95	1	1.3	0	2	-7
Cc1[nH]c2ccccc2c1/C=C/c1nc2ccccc2c(=O)[nH]1	46*	30	93*	80*	-1	x	x	x	x	x	x
COc1ccc(Cn2c(C)nc3c(c2=O)c2nc4ccccc4nc2n3Cc2ccco2)cc1	-4	x	-63	x	0	x	x	x	x	x	x
O=C(C1CC1)N1C[C@H]2[C@@H](c3ccccc31)[C@@H](CO)N2C(=O)c1ccccn1	-2	x	x	x	x	x	x	x	x	x	x
CCOC(=O)CN(C)Cc1cn[nH]c1-c1ccc2cc(OC)ccc2c1	25	16	x	18	3	x	x	x	x	x	x
COC(=O)c1c(-c2ccc(SC)cc2)sc2ccc(OC)cc12	99*	x	68	x	58*	1.3	0.83	1.9	6	4	-5
